This passage reports outcome results from PubChem BioAssay (Tox21).

Records with an inconclusive call do not appear. Calls of active or inactive are those of the source. Calls follow the shape of the dose curve; as a rule, active = well fitted cell-killing curve with a large enough effect in the repeat runs; inconclusive = weak or mixed curves, or effect the other way; inactive = no such curve, though single readings can be large or run the other way.

The experiment can be described thus: qHTS assay for small molecule activators of the heat shock response signaling pathway - cell viability counter screen (AID 743209). Also: nearly all actives have a fitted effect of over 50% in size. Particulars: HSE-bla HeLa viability, CellTiter-Glo luminescence, 5 h; series mostly up to 62.6 µM. The source says: U.S. Tox21 Program National Center for Advancing Translational Sciences [NCATS] NIH Chemical Genomics Center [NCGC] U.S. Environmental Protection Agency [EPA] National Institutes of Environmental Health Sciences [NIEHS] National Toxicology Program [NTP] U.S. Food and Drug Administration [FDA] Tox21 Assay Overview: Various chemicals, environmental and physiological stress conditions may lead to the activation of heat shock response/ unfolded protein response (HSR/UPR). There are three heat shock transcription factors (HSFs) (HSF-1, -2, and -4) mediating transcriptional regulation of the human HSR. To identify the compounds that activate HSR signaling, HSE-bla HeLa cell line (Invitrogen, Carlsbad, CA, USA) containing a beta-lactamase reporter gene under the control of the heat shock response elements was used to screen Tox21 10K compound library. The cytotoxicity of the Tox21 compound library against the HSE-bla HeLa cell line was tested in parallel by measuring the cell viability using CellTiter-Glo assay (Promega, Madison, WI) in the same wells.
Tox21 Assay Protocol Summary: The CellSensor HSE-bla HeLa cells (Invitrogen, Carlsbad, CA, USA) were dispensed at 1500 cells/6uL/well into 1536-well black wall/clear bottom plates using a Multidrop combi (Thermo Fisher Scientific, Waltham, MA) dispenser. After the assay plates were incubated at 37 C and 5% CO2 overnight, 23 nL of compounds dissolved in DMSO, positive controls or DMSO only was transferred to the assay plate by a Pintool station (Kalypsys, San Diego, CA). The plates were incubated at 37 C for 5 h. After 1 uL of LiveBLAzerTM B/G FRET substrate was added using a Flying Reagent Dispenser (FRD, Beckman Coulter, Indianapolis, IN, USA), the plates were incubated at room temperature for 2.5 h, and fluorescence intensity was measured by an Envision plate reader (PerkinElmer, Shelton, CT). For cell viability readout that measures cytotoxicity, 3 ul/well of CellTiter-Glo reagent was added into the assay plates using a FRD. After 30 min incubation at room temperature, the luminescence intensity in the plates was measured using a ViewLux (PerkinElmer) plate reader.
In general terms: Quantitative high-throughput screening tests each substance at several concentrations.
Turning to `C=CCOC(=O)c1ccccc1C(=O)OCC=C`, the outcome was inactive.

Turning to `CCCCCCCCC/C=C/CC1CC(=O)OC1=O` (stereo not given), the result was inactive.

For the molecule `CC(c1cc2ccccc2s1)N(O)C(N)=O` (stereo not given), the result was inactive.

As to `OCc1cccnc1`, the result was inactive.

Regarding `O=C(Oc1ccccc1)c1ccccc1`, the molecule was classed as inactive.

On to `CC1=CCC2CC1C2(C)C` (stereo not given), for which the outcome was inactive.

As for `C[C@H]1C[C@@H]2[C@H]([C@@H](O)C[C@@]3(C)[C@H]2CC[C@]3(O)C(=O)CO)[C@@]2(C)C=CC(=O)C=C12`, the molecule was classed as inactive.

With `O=[N+]([O-])c1ccc(/C=C/c2ccc([N+](=O)[O-])cc2S(=O)(=O)O)c(S(=O)(=O)O)c1`, the call was inactive.

`CCCCN(CCCC)CCCC`: the call was inactive.

For the molecule `OCCOCCN1CCN(C2=Nc3ccccc3Sc3ccccc32)CC1`, the call was inactive.

Take `O=C(O)c1ccc2c(c1)C(=O)OC2=O`: the result was inactive.

For `CCCCCOC(C)=O`, the outcome was inactive.

Consider `O=S(=O)(O)c1ccc2ccccc2c1`, for which the result was inactive.

Turning to `CC(C)(N)CO`, the molecule was classed as inactive.

Regarding `COc1cc(Cc2cnc(N)nc2N)cc(OC)c1OC`, the molecule was called inactive.

With `Cc1cc(C)c(C)cc1C`, the call was inactive.

Consider `Nc1ccccc1[N+](=O)[O-]`, for which the call was inactive.

`CCCCCCCC(=O)OC`: the molecule was called inactive.

Turning to `NNc1nncc2ccccc12`, the result was inactive.

For the molecule `CCCCCCCCCCCCCCCO`, the molecule was called inactive.

Turning to `O=C1CCC(N2C(=O)c3ccccc3C2=O)C(=O)N1` (stereo not given), the call was inactive.

With `Fc1ccc(Br)cc1`, the call was inactive.

Turning to `O=C(CC(C(=O)OC1CCCCC1)S(=O)(=O)O)OC1CCCCC1` (stereo not given), the outcome was inactive.

`COCCCOc1ccnc(CS(=O)c2nc3ccccc3[nH]2)c1C` (stereo not given): the outcome was inactive.

Consider `c1ccc2scnc2c1`, for which the result was inactive.

`Cc1cccc(O)c1`: the molecule was called inactive.

`c1ccc2c(c1)ccc1ccccc12`: the outcome was inactive.

Turning to `CC1CCC(C(C)C)C(O)C1` (stereo not given), the call was inactive.

On to `CC(=O)OCC(=O)[C@@]12N=C(C)O[C@@H]1C[C@H]1[C@@H]3CCC4=CC(=O)C=C[C@]4(C)[C@H]3[C@@H](O)C[C@@]12C`, for which the outcome was inactive.

Consider `C=C(C)C(=O)O[C@H]1C[C@@H]2CC[C@@]1(C)C2(C)C`, for which the molecule was classed as inactive.

Turning to `O=C(O)c1cc(O)c(O)c(O)c1`, the outcome was inactive.

Turning to `COS(C)(=O)=O`, the molecule was classed as inactive.

Turning to `C#CCN(C)Cc1ccccc1`, the molecule was classed as inactive.

For the molecule `c1c[nH]cn1`, the molecule was called inactive.

In the case of `CCCCC(CC)COC(=O)C(C#N)=C(c1ccccc1)c1ccccc1` (stereo not given), the result was inactive.

Regarding `O=c1[nH]nnc2ccccc12`, the molecule was called inactive.

On to `CCCCCCCCCC`, for which the call was inactive.

As to `CN(C)CCC(c1ccccc1)c1ccccn1` (stereo not given), the outcome was inactive.

As to `C=C(C)C(=O)Nc1ccc(Cl)c(Cl)c1`, the call was inactive.

For `CCCCCCOCCO`, the outcome was inactive.
